Assay results as given in ChEMBL document CHEMBL4513216, “Probing the Open Global Health Chemical Diversity Library for Multistage-Active Starting Points for Next-Generation Antimalarials” (ACS Infect Dis, 2020).
The whole screen tested about 69,000 compounds, of which about 8,600 (12%) showed an effect of 50% or more. For the sample, strong results were picked, then their nearest neighbours and some compounds at random.

System: Plasmodium berghei
Experiment: Screen against P. berghei liver stage (PbLuc), transformed with Luciferase, at 10uM
Format: functional, HepG2
Details: tested at 10 uM

| SMILES | INHIBITION |
| --- | --- |
| Cc1cnc(N2CCN3C[C@H](OCc4cccc(C)n4)C[C@H]3C2)nc1 | 42.3% |
| CCn1ncc(Cn2cc(Cl)c(N)n2)c1C | 51.5% |
| Cc1cn2nc(N3CCCC3Cn3nc(C)nc3C)sc2n1 (configuration not stated) | -39.7% |
| Cc1cc(C2CCCN(Cc3cccnc3)C2)n[nH]1 (configuration not stated) | 59.1% |
| Cc1ccc(N2CCC3(CCN(C(=O)c4ccoc4)CC3)CC2)nn1 | -0.27% |
| Cc1cnn(CCNCC(O)COc2ccc3ccccc3c2)c1 (configuration not stated) | 17.4% |
| Cc1nc(N2CC[C@@H](NC(=O)c3cnccn3)[C@H](O)C2)c2ccsc2n1 | 85.1% |
| Cc1ccccc1SC1CCN(C(=O)CCCS(N)(=O)=O)CC1 | 53.7% |
| CCN(Cc1cnn(C)c1)C[C@H]1CC[C@@H](Cc2ccc(C)nc2)O1 | 12.9% |
| Cc1cc(CN(C2CC2)C(C)C(C)C)no1 (configuration not stated) | -26.1% |
| c1ccc2oc(CCCN3CCCC(Cn4cncn4)C3)nc2c1 (configuration not stated) | 45.7% |
| O=C(CCc1cccc(Cl)c1Cl)N1CCOCC1c1ncon1 (configuration not stated) | 33.8% |
| COc1ccc(C(=O)N2CCCC(CNS(C)(=O)=O)C2)cc1F (configuration not stated) | 11.6% |
| Cn1ccc(CN2CC(Cc3nccc4cc[nH]c34)C2)n1 | 41.5% |
| CC(C)N(C)CCNC(=O)N1CCN(Cc2ccon2)CC1 | -0.514% |
| CCN(C)S(=O)(=O)N(CC)Cc1cccc(-c2ccncc2)c1 | 58.3% |
| Cc1cccc2c1ccn2CC(=O)O | 35% |
| CC(C)OC(=O)N1C[C@@H]2CC[C@H]1CN(C(=O)c1ccccn1)C2 | -26.4% |
| CC(NCCn1cccn1)c1cc(F)ccc1F (configuration not stated) | 53.8% |
| CN(Cc1cccc(F)c1)S(=O)(=O)N1CCOCC1 | -26.1% |
| CCCSc1ncc(-c2nccn2CCO)cn1 | 35.1% |
| Cc1ccc2c(n1)N(CCN(C)C)CCN(C(=O)c1ccc[nH]1)C2 | 10.8% |
| CNS(=O)(=O)c1ccc(CNC(=O)C2CCCN(C)C2)cc1 (configuration not stated) | -34.8% |
| CCNC(=O)NC(=O)CN1CCCC1c1nc(C2CCCCC2)co1 (configuration not stated) | 10.8% |

| SMILES | INHIBITION |
| --- | --- |
| CCc1nnc(CN2CCc3cnc(C)nc3C2)o1 | -36.6% |
| O=C(CCCn1cccn1)N1CCCC(n2cncn2)C1 (configuration not stated) | 12.9% |
| COCCCN(Cc1ccccn1)Cc1ccnn1C1CCCCO1 (configuration not stated) | 34.1% |
| c1nc(C2CCCCO2)ncc1CN1CCOCC1 (configuration not stated) | 0.696% |
| CCc1nc(CN2CCCC(N(C)CCc3cccs3)C2)no1 (configuration not stated) | 56.6% |
| Clc1cccnc1OC1CCNCC1 | 28.6% |
| CN(C)C(=O)N1C[C@H]2CC[C@@H](C1)N(C(=O)CCCn1cncn1)C2 | 6.8% |
| COCCN1CCC(CNC(=O)c2cc(Cl)c[nH]2)CC1 | 72.3% |
| C=C(C)COc1ccc(C(=O)NCC2CC(CC)=NO2)cc1 (configuration not stated) | 6.26% |
| Cn1cncc1-c1nnc([C@H]2CCN(CC3CCCCC3)C2)o1 | -17.1% |
| Cn1ccnc1CN1CCN2C[C@H](OCc3ccccc3)C[C@H]2C1 | -25.2% |
| NC(=O)C1(c2cnccn2)CCCN1Cc1ccc(F)c(F)c1 (configuration not stated) | 20.8% |
| Cc1nc(N(C)C)nc(C)c1NS(=O)(=O)c1ccc(OC(F)(F)F)cc1 | -2.09% |
| O=C(NCC1CCN(CCc2ccccc2)C1)c1cc(Cl)c[nH]1 (configuration not stated) | 72.3% |
| COc1ccccc1N1CCN(Cc2cnc3c(c2)c(C)nn3C)CC1 | 32.3% |
| COc1c(C2CCCN2CC(=O)N2CCCCC2)c(C)nn1C (configuration not stated) | 8.12% |
| CC(C)n1cnnc1CN(C)Cc1cnc(-c2ccccn2)nc1 | -36.3% |
| CC(NC(=O)NCCOc1ccc(Cl)cc1)c1nncn1C (configuration not stated) | 39.7% |
| Cc1noc(C)c1CN(C)C(=O)Nc1cnn(CC2CCCO2)c1 (configuration not stated) | 18.4% |
| Cn1nc(N2CCCC(C(=O)Nc3nc4ccccc4s3)C2)ccc1=O (configuration not stated) | 82.2% |
| CC(C)c1nccn1CCC(=O)NCC(C)(O)c1ccco1 (configuration not stated) | -33.4% |
| CCc1ccc(CNc2cc(-c3ccoc3C)nn2CCO)o1 | 54.4% |
| Cc1nc(CN(C)Cc2nc(-c3ccccc3)no2)co1 | 14.3% |
| Cc1noc(Cl)c1CCC(=O)N1CCC(Nc2cccnn2)CC1 | -5.07% |

| SMILES | INHIBITION |
| --- | --- |
| CC(C)N1CCC2(CC1)NC(=O)c1cc(Br)ccc1-n1nnnc12 | 58.2% |
| Cc1sc(NC(=O)CCC(=O)O)c(C(N)=O)c1-c1ccc(Cl)cc1Cl | 41.6% |
| CC1=CCN(S(=O)(=O)c2cccc(C(=O)N3CCCN(C)CC3)c2)CC1 | 14% |
| CN(CC(=O)Nc1nncs1)CC1CCCN1c1cccnn1 (configuration not stated) | 3.77% |
| COc1ccc2c(c1)CC(C1CCOCC1)N(C(=O)c1ccn(C)n1)C2 (configuration not stated) | 2.45% |
| COc1ccc(CN2C[C@@H]3C[C@H](C(=O)Nc4cccnc4)[C@H](C2)O3)cc1 | 28.7% |
| CN(C)CCOCC1CN(Cc2ccoc2)Cc2nnn(C)c21 (configuration not stated) | 18.5% |
| CN(C)CCCNCCC(c1ccccc1)C1CCOC(C)(C)C1 (configuration not stated) | 16.1% |
| CCN(CC1CCCO1)S(=O)(=O)c1cc(NC(C)=O)ccc1C (configuration not stated) | 47.7% |
| COC(=O)c1cccc(C(=O)N2CCCCC2CCn2ccnc2C)c1 (configuration not stated) | 17.3% |
| CC(C)c1nnc2n1CCN(c1nn3cc(C(C)(C)C)nc3s1)C2 | -34.6% |
| CN(C)c1ncnc2c1CCN(C(=O)c1cccnc1)CC2 | 20.6% |
| Clc1ccc2cccnc2c1CN1CCCC1Cn1cncn1 (configuration not stated) | 66.2% |
| CS(=O)(=O)N1CCN(C(=O)CCn2cccn2)CC1 | 17.32% |
| O=C(Cc1cccnc1)N1CCC(OCc2ccccc2)CC1 | 7.84% |
| CC(C)n1cnc2ccc(NC(=O)CCCn3cccn3)cc2c1=O | -5.38% |
| O=c1[nH]c2c(c(=O)n1C1CCCCC1)CCC2Nc1ccc(Cl)cc1 (configuration not stated) | 46.5% |
| COc1ccc(-c2csc3c2c(N)nc(=O)n3CCN(C)C)cc1 | 50.8% |
| Cc1ncsc1CN1Cc2cn(C)nc2C(COCC2CC2)C1 (configuration not stated) | 43.9% |
| COCCNC(=O)c1ccc(NCc2c(C)noc2C)cc1Cl | 2.03% |
| COCCCN(Cc1ccncc1)C(=O)CSc1ccc(F)cc1 | 25.8% |
| OC1CN(Cc2ccccc2)CCN(c2ccncc2)C1 (configuration not stated) | 57.6% |
| Cn1cccc1C(=O)N1C[C@@H]2CCCO[C@@H]2[C@H](N2CCOCC2)C1 | 30.5% |
| CN(C)CCN1C(=O)CCCC12CCCN(Cc1cccs1)C2 (configuration not stated) | -3.58% |
